PubChem BioAssay AID2551 (National Center for Advancing Translational Sciences (NCATS), 2010)
Hit rate of the full screen: of about 310,000 compounds, about 17,000 (5.5%) were called active. Another 11% or so got no clear call; they are omitted. The entries come from a sample that favours actives as a whole. Values without a mark were called inactive. Calls come from the whole dose curve; as a rule, active = well fitted inhibition curve with a large enough effect; inconclusive = small, poorly fitted or top-dose-only effect, or effect the other way; inactive = no such curve, though single readings can be large or run the other way.

molecular target: Nuclear receptor ROR-gamma (Mus musculus) (UniProt P51450); test: qHTS for inhibitors of ROR gamma transcriptional activity; conditions: Drosophila S2 Gal4-RORgamma UAS-luciferase reporter, 20 h; series mostly up to 53.6 µM; activity change, negative = inhibition: at the top concentration; note: nearly all actives have a fitted effect of over 60% in size
Sequence (P51450 whole entry, looked up, the tested form may be a part): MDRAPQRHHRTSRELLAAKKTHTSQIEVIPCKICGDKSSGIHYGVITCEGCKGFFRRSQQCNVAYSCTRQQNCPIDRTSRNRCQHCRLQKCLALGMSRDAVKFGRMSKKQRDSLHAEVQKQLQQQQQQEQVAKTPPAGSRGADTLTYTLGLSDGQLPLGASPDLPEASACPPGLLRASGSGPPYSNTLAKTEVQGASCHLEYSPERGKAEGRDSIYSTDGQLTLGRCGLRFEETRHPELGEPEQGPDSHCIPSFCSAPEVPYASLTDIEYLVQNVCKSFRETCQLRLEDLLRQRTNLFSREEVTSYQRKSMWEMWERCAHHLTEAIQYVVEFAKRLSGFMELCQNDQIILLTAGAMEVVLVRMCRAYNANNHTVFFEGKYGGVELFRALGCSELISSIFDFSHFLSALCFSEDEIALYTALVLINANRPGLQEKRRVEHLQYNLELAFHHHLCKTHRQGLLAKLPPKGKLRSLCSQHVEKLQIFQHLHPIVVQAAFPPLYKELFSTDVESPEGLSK
Procedure, shortened: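 Read-out: Photinus luciferase luminescence; inhibitors lower reporter signal. Insect Schneider cells with Gal4-ROR gamma fusion under metallothionein promoter, UAS reporter; 700 uM final copper sulfate induction, 20 hr, ambient temperature.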
% is set by controls: 0 for no effect and ±100 for the full control effect; potency is the fitted concentration of half-maximal effect.

| SMILES | activity change, negative = inhibition | Potency |
| --- | --- | --- |
| CC(=O)Nc1cccc(NC(=O)c2ccc3c(c2)CCN3S(C)(=O)=O)c1 | -13.8% |  |
| O=C(N/C(=C/c1ccc(Cl)cc1)C(=O)N1CCCCC1)c1ccco1 | -18.8% |  |
| COc1cnc(-c2ccccn2)nc1Oc1ccc(C(C)(C)C)cc1 |  | 5.62 µM (active) |
| COC1=C(N2CCOCC2)C(=O)c2ccccc2C1=O | 4.55% |  |
| CCN(C(=O)Cc1c(C(=O)O)n(CC)c2ccccc12)c1ccccc1C | 30.5% |  |
| CCCCc1nc(SCC(=O)Nc2nnc(C(C)C)s2)n[nH]1 | -7.48% |  |
| COc1ccc(N(CC(=O)Nc2ccc(F)c(F)c2)S(=O)(=O)c2c(C)[nH]c(=O)[nH]c2=O)cc1 | 1.07% |  |
| COc1ccc(Cn2c(=S)[nH]c3cc(C(=O)NCCCN4CCOCC4)ccc3c2=O)cc1 | -17.8% |  |
| COC(=O)c1ccc(S(=O)(=O)N2CCc3ccccc3C2)cc1 | 5.76% |  |
| S=c1[nH]nc(-c2ccc(Cl)cc2)n1CC1CCCO1 (stereo unspecified) |  | 11.2 µM (active) |
| COC(=O)c1c(NC(=O)c2ccc(S(=O)(=O)N3CCOCC3)cc2)sc2c1CCN(C(C)C)C2 | -7.46% |  |
| COc1ccc(NC(=O)c2cc([N+](=O)[O-])ccc2NC(=O)CNC2CCCCC2C)c(OC)c1 (stereo unspecified) | 5.91% |  |
| CCOCCOC(=O)C1=C(C)NC(=O)NC1c1ccc2c(c1)OCO2 (stereo unspecified) | 0.346% |  |
| O=C1NC(=O)C(c2ccc(Cl)cc2)N1 (stereo unspecified) | 1.34% |  |
| CCc1cccc(C)c1N1C(=O)CN(Cc2ccccc2)C1=S | -15.2% |  |
| CN(C)S(=O)(=O)c1cccc(NC(=S)NCc2ccc3c(c2)OCO3)c1 | 32.3% |  |
| CCc1nnc(NS(=O)(=O)c2ccc(NC(=S)NC(=O)/C=C/c3cccs3)cc2)s1 | 15.5% |  |
| CCN(C(=O)C1CCCN(c2nc(-c3ccc(OC)cc3)no2)C1)c1ccc(OC)cc1 (stereo unspecified) | 38.9% |  |
| N#CCC(=O)N/N=C/c1cn(Cc2ccc3ccccc3c2)c2ccccc12 |  | 12.6 µM (active) |
| CCOC(=O)c1ccccc1NC(=O)COC(=O)CCC(=O)N1CCOCC1 | 2.27% |  |
| CN(C)CCN(C(=O)C1CCCCC1)c1nc2cc3c(cc2s1)OCO3 | -15% |  |
| CC(C)C[C@H]1CN=C(Nc2ccccc2)N1CC1CCCCC1 | -2% |  |

| SMILES | activity change, negative = inhibition | Potency |
| --- | --- | --- |
| COc1ccc(C(=O)NC(=S)Nc2ccc(N3CCCC3)cc2)cc1OC |  | 0.447 µM (active) |
| Cc1ccc(CN(C)Cc2cc(=O)oc3cc(C)c(Cl)cc23)cc1 | -12.8% |  |
| CCn1c(O)c(N=NC2=NC(=O)CS2)c2cc(C)ccc21 |  | 4.47 µM (active) |
| CC(=O)N/C(=N/c1nc(C)cc(C)n1)Nc1ccc(F)cc1F | -28.3% |  |
| Cc1nn(C)c(Cl)c1CN1CCC(Oc2ccc(C(=O)N3CCCC3)cc2)CC1 | -28% |  |
| COc1ccc(Oc2ncc3nc(C)c(=O)n(-c4ccccc4)c3n2)cc1 | -22.3% |  |
| COc1cc(/C=N/NC(=O)c2ccoc2C)ccc1OCCN1CCCCC1 | -8.8% |  |
| Cc1cc(Cl)ccc1OCCCC(=O)Nc1cccc(-n2cnnn2)c1 | 35% |  |
| CC(=O)NS(=O)(=O)c1ccc(N/C(N)=N/c2nc(C)cc(C)n2)cc1 | -13.8% |  |
| CC/C(=N\NC(=S)NC(C)C)c1ccc(OC(F)F)cc1 |  | 0.562 µM (active) |
| O=C(Cc1ccc(F)cc1)N/N=C/c1ccc2c(c1)OCO2 | -4.2% |  |
| CCOC(=O)N1CCN(Cc2nc3cc(NC(=O)CC)ccc3n2CC)CC1 | -9.43% |  |
| NC(N)=N/N=C/c1ccc(Cl)c([N+](=O)[O-])c1 | 2.73% |  |
| CC(C)c1ccc(S(=O)(=O)NC2CCCC2)cc1 | 24.5% |  |
| COc1ccc(/C=C(\C#N)C(=O)ONC2=NCCCCC2)cc1 | 22.8% |  |
| O=C(NC1CCN(Cc2ccccc2)CC1)c1c(F)cccc1F | 1.32% |  |
| COc1cccc(NC(=O)CC2C(=O)NCCN2C(=S)Nc2ccc(F)cc2)c1 (stereo unspecified) | 29.9% |  |
| COc1ccc(CCNC(=O)NS(=O)(=O)c2ccc(C)cc2)cc1OC | -25.4% |  |
| O=C(CN(CC1CCCO1)C(=O)CNS(=O)(=O)c1ccc(Cl)cc1)NCc1ccccc1 (stereo unspecified) | 0.565% |  |
| Brc1ccc(-c2csc(N/N=C/c3cccnc3)n2)cc1 | 9.48% |  |
| C/C(=N\Nc1nc(Nc2ccccc2)nc(N2CCOCC2)n1)c1cccs1 |  | 14.1 µM (active) |
| CCOc1ccccc1NC(=O)Cn1ncc2ccc([N+](=O)[O-])cc21 | -2.79% |  |

| SMILES | activity change, negative = inhibition | Potency |
| --- | --- | --- |
| COc1ccc(Cl)cc1C(=O)NNC(=S)NC(=O)/C=C/c1ccco1 |  | 3.98 µM (active) |
| O=S(=O)(NCCc1ccc(Cl)cc1)c1cccs1 | 23.7% |  |
| Oc1ccc(/C=N/Nc2nc(-c3ccccc3F)nc3ccccc23)c(O)c1 |  | 10 µM (active) |
| COc1cccc(C(O)c2nc3ccccc3n2C)c1 (stereo unspecified) | -0.976% |  |
| CC(=O)c1ccc(NC(=O)c2sc3nc4n(c(=O)c3c2C)CCCCC4)cc1 | 34.7% |  |
| CCOC(=O)C1=C(C)NC(=S)NC1c1cccs1 (stereo unspecified) | -23.4% [at 10 µM] |  |
| Cc1cc(C)n(CC(=O)Nc2ccc([N+](=O)[O-])cc2)n1 | 4.43% |  |
| COc1ccc(C(=O)Nc2c(Cl)cc(Cl)cc2C(=O)N2CCC(C)CC2)cc1 | -4.99% |  |
| O=c1[nH]cnc(O)c1C(c1ccc(F)cc1)c1c(O)nc[nH]c1=O | -1.37% |  |
| COc1ccc(C/C(N)=N/OC(=O)c2ccco2)cc1OC | 8.38% |  |
| CC(C)[C@H](NC(=O)N1CCn2c1nc1ccccc12)C(=O)NCc1ccc2c(c1)OCO2 | -24.8% |  |
| COc1ccc(C(=O)NC2CCN(C(=O)Nc3ccc(F)cc3)CC2)cc1 | -0.284% |  |
| CC(C)/C=N/NC(=O)c1cc(Br)ccc1O |  | 10 µM (active) |
| Nc1ccccc1N | -35.5% |  |
| Cc1ccnc(N2CCCC(C(=O)NC3CC3)C2)n1 (stereo unspecified) | 1.65% |  |
| CC(NC(=O)C(=O)NN=C1CCC(C(C)(C)C)CC1)c1ccccc1 (stereo unspecified) | -12.8% |  |
| CCOC(=O)C1=C(O)CSC1=Nc1cccc(Cl)c1 | -0.427% |  |
| Cc1ccc(-n2ncc3c2CC(C)(C)CC3NC(=O)CCc2cnn(C)c2)cc1 (stereo unspecified) | -2.94% |  |
| CC1CCCCN1CCCNc1ccc(C(CC(N)=O)NC(=O)c2ccccc2)cc1[N+](=O)[O-] (stereo unspecified) | -13.3% |  |
| CCN1CC=C2C(C#N)=C(N)C(C#N)(C#N)[C@H](c3ccoc3)[C@H]2C1 | -34.4% |  |
| CC(=O)c1cccc(NC(=O)CN2C(=O)c3cccnc3Oc3ccc(Cl)cc32)c1 | 10.5% |  |
| Cn1c(Nc2cccc(Cl)c2)nc2ccccc21 | -6.74% [at 1.91 µM] |  |

| SMILES | activity change, negative = inhibition | Potency |
| --- | --- | --- |
| Cc1cc(=O)oc2c(C)c(OCC(=O)NCCN3CCOCC3)ccc12 | -6.37% |  |
| Cc1ccc(-c2csc(NC3OC(=O)c4ccccc43)n2)cc1 (stereo unspecified) | -5.54% |  |
| C/C(=N\NC(N)=S)c1cccnc1 | -8.34% |  |
| Cn1c(CC(=O)Nc2ccccc2)nnc1SCC(=O)c1ccccc1 |  | 3.55 µM (active) |
| CCOc1ccc(S(=O)(=O)N2CCN=C2Cc2ccccc2)cc1C | -32.3% |  |
| CCCc1nnc(NC(=O)c2cc(OC)cc(OC)c2)s1 |  | 11.2 µM (active) |
| CC(=O)Nc1ccc(NC(=O)CN2C(=O)COc3ccc(S(=O)(=O)N4CCCCC4)cc32)cc1 | -1.03% |  |
| C/C(=N\NC(=O)c1ccoc1C)c1ccccc1O |  | 0.158 µM (active) |
| O=C(Cc1ccc(Cl)c(Cl)c1)Nc1ccc(SC(F)F)cc1 | 26.4% |  |
| COc1ccc(C2C3=C(CCCC3=O)N(CC(=O)O)C3=C2C(=O)CCC3)cc1 | -18.3% |  |
| Cc1ccnc(N2C(=O)c3ccc([N+](=O)[O-])cc3C2=O)c1 | -16.3% |  |
| CC1CC(=O)Nc2ccccc2N1S(=O)(=O)c1cccs1 (stereo unspecified) | -18.1% |  |
| COc1ccc(CN2CCn3ncc(C(=O)Nc4ccc(Cl)cc4Cl)c3C2=O)cc1 | -17.8% |  |
| Cc1cccc([C@@H]2[C@@H]3C(=O)N(C)C(=O)[C@@H]3[C@@H]3C(=O)Nc4ccccc4C(=O)N23)c1 | -3.16% |  |
| Cc1ccc(Cn2c(NC(=O)c3ccco3)nc3ccccc32)cc1 |  | 0.282 µM (active) |
| O=C(NC(=S)Nc1cc(C(F)(F)F)ccc1N1CCOCC1)c1ccc(-c2cccc(Cl)c2)o1 |  | 10 µM (active) |
| Cc1cc2c(cc1S(=O)(=O)NCc1ccc(Cl)cc1)OCC(=O)N2 | 6.35% |  |
| COC(=O)c1ccc(NC(=S)NN2CCOCC2)cc1 | 31.5% |  |
| Cc1ccc(S(=O)(=O)NNC(=O)/C=C/c2cccc(F)c2)cc1 | -0.345% |  |
| COc1ccccc1-c1cnn2c(N3CCOCC3)cc(C)nc12 | 1.17% |  |
| O=C(NCC(=O)N1CCC2(CC1)NCCc1[nH]cnc12)c1ccc(Br)cc1 | -10.7% |  |
| Cc1ccccc1NC(=O)c1ccccc1NS(=O)(=O)c1cccc2cccnc12 | -10.1% |  |

| SMILES | activity change, negative = inhibition | Potency |
| --- | --- | --- |
| CC(NC(=S)NNS(=O)(=O)c1ccc(C(C)(C)C)cc1)c1ccccc1 (stereo unspecified) |  | 8.91 µM (active) |
| CC1=C(C(=O)OC2CCCCC2)C(c2ccccc2F)NC(=O)N1 (stereo unspecified) | 12.3% |  |
| COc1cc(/C=C2\SC(=O)NC2=O)ccc1OCc1ccc(Cl)nc1 | 40.1% |  |
| Cn1c(-c2ccc(F)cc2)cnc1SCC(=O)NNC(=O)Cc1ccccc1 | -1.11% |  |
| Cc1ccc2c(=O)cc(C(=O)NCCc3ccc(S(N)(=O)=O)cc3)oc2c1C | -29% |  |
| CCOC(=O)CNC(=O)CSc1ncccc1-c1nc2ccccc2[nH]1 | 43.9% |  |
| CCCCC(CCC(=O)Nc1ccc(C(=O)OCC)cc1)C(=O)O (stereo unspecified) | -35% |  |
| O=C1CCNCCN1[C@H](CO)Cc1ccccc1 | -13.7% |  |
| O=C(O)c1ccc(N/N=C/c2ccc3ncccc3c2)cc1 |  | 0.398 µM (active) |
| COc1ccc(/C=N/NC(=O)c2ccc3c(c2)OCCO3)c(OC)c1 | 13.5% |  |
| Cc1ccc(NC(=O)C/C(N)=N/O)cc1Cl | 15.1% |  |
| O=C(O)c1c(NC(=O)N2CCCC2)sc2c1CCCC2 | -22.4% |  |
| COc1ccc(NS(=O)(=O)c2ccc3oc(SCC(N)=O)nc3c2)cc1 | 43.4% |  |
| COc1ccc(NC(=O)CC(NC(C)c2ccccc2)C(=O)O)cc1 (stereo unspecified) | -12.4% |  |
| Cc1ccc(-c2cnc(NC(=O)CCC(=O)N(C)Cc3ccccc3)n2C)cc1 |  | 2.24 µM (active) |
| CCN(CC)CCCNC(=O)COc1ccc2oc3c(c2c1)CCCC3 | 6.93% |  |
| CCC(C(=O)NC1CCCCC1)N(C(=O)c1snc(C(N)=O)c1N)c1ccc(OC)cc1OC (stereo unspecified) | 16.7% |  |
| CCOc1ccc(C(=O)NC(=S)Nc2ccc(N3CCOCC3)c(Cl)c2)cc1[N+](=O)[O-] |  | 3.16 µM (active) |
